Source: PubChem (National Center for Advancing Translational Sciences (NCATS))
TGFb SMAD3 inh: TGF-b pathway inhibition | 410,000 tested, 1.2% active | HepG2 CAGA-GFP TGF-b/SMAD3 reporter, GFP fluorescence, 18 h; TGF-beta stimulated, 500 pg/mL final | Potency, µM (doses to about 46.1 µM), for the others: at the top dose activity, negative = inhibition, usual class: inhibitors; further: on the % scale 0 is the no-effect control and ±100 the full control effect; nearly all actives have a fitted effect of over 65% in size
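TGF-beta reporter screen: HEPG2 CAGA-GFP, 1% FBS, 500 pg/mL TGF-beta final, 18 h; per-cell GFP summed per well; curves fitted and categorized by class.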
ATXN viability: viability counter-screen for ATXN expression inhibitors | 400,000 tested, 0.49% active | S2 cells (HEK-293 line with an ATXN2-luciferase reporter) viability, CellTiter-Fluor protease fluorescence, 24 h | Potency, µM (titrated, usually from 56.7 µM), hits mostly cytotoxic; further: nearly all actives have a fitted effect of over 40% in size
A549 viability: counter-screen for Nrf2 inhibitors: cytotoxicity in A549 cells. A549 ARE-Fluc cells, CellTiter-Fluor viability, 18-24 h. Potency, µM (doses to about 46 µM), for inactives: at the top dose activity change, negative = cytotoxicity, most hits filed as inhibitors. 390,000 tested, 0.16% active. AID 504648; further: on the % scale 0 is the no-effect control and ±100 the full control effect
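Cytotoxicity counterscreen: CellTiter-Fluor fluorescence was measured in A549 ARE_Fluc cells after 18-24 h of compound exposure in a concentration series. The subsequent BugLite luminescent read reports ARE-luciferase activity.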
ATXN2 expr inh: reduces ATXN2 reporter expression in HEK-293 cells; HEK-293 ATXN2-luciferase reporter, luminescence, 24 h; Potency, µM (series often up to 57 µM), inactives show at the highest dose activity change, negative = inhibition, most hits filed as inhibitors; 360,000 tested, 0.72% active; AID 1745845; further: on the % scale 0 is the no-effect control and ±100 the full control effect; nearly all actives have a fitted effect of over 55% in size
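qHTS (up to 57 uM final) was run with 24 h compound exposure of reporter cells at 37 °C. Each well was multiplexed: SteadyGlo luminescence measured ATXN2-luciferase expression after a fluorogenic Gly-Phe-AFC viability readout (25 uM final).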
Nrf2 inh: Nrf2 pathway inhibition. Potency, µM (top dose mostly 46 µM), for inactives: at the highest dose activity change, negative = inhibition, hits mostly inhibitors. 360,000 tested, 2.1% active. A549 ARE-Fluc reporter, luciferase luminescence, 18-24 h. AID 504444; further: on the % scale 0 is the no-effect control and ±100 the full control effect; nearly all actives have a fitted effect of over 60% in size
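A549 ARE_Fluc cells (5000/well, 5% FBS OPTI-MEM) pre-incubated 2 h, then treated with compounds 18-24 h at 37C/5% CO2 in concentration-response. CellTiter-Fluor viability read first; BugLite luciferase luminescence after 15 min at room temperature gives Nrf2 activity.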
HepG2 viability: kills HepG2 cells in TGF-b inhibitor counter-screen. 410,000 tested, 0.76% active. HepG2 CAGA-GFP viability, ATP luminescence, 18 h. Potency, µM (top dose mostly 46.1 µM), for inactives: at the top dose activity change, negative = cytotoxicity, hits mostly cytotoxic
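HepG2 CAGA-GFP cells (1000/well, DMEM with 1% FBS) received compound, then TGF-beta at 500 pg/mL final, and were incubated 18 hours at 37 degrees C. Viability was read by CellTiter-Glo luminescence. Media-only wells were set as complete cell-killing and DMSO as no toxicity.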
Starred values were filed as active, the others as inactive; i = inactive; ? = inconclusive; . = not tested or not shown; ! = not active in a repeat; [ ] = remark or other dose. Most compounds without a hit are left out; they make up all but 3.8% or so of the library. The call rests on the fitted dose curve; in most records, active means well fitted curve in the direction sought with a large enough effect; inconclusive means small, poorly fitted or top-dose-only effect, or another doubt; inactive means no such curve, though single readings can be large; an effect the other way counts as inactive or inconclusive. Potency means the concentration at half of the fitted maximal effect.

SMILES	TGFb SMAD3 inh	ATXN viability	A549 viability	ATXN2 expr inh	Nrf2 inh	HepG2 viability
Cc1c(Cl)cccc1NC(=S)N=Nc1c(O)n(CN2CCOCC2)c2ccccc12	5µM*	?	-26%	?	?	-27%
CC(Sc1nnc(CN2CCCC2)n1Cc1ccccc1)C(=O)Nc1ccc(F)cc1Cl (stereo not drawn)	?	i	2%	-13%	9%	-10%
O=C(NC1CCN(Cc2ccccc2)CC1)c1cccc(S(=O)(=O)Nc2ccc(SC(F)F)cc2)c1	11µM*	i	?	?	16µM*	-84%
Cc1sc2ncnc(Sc3nnnn3-c3ccccc3)c2c1C	13µM*!	32µM*	2%	16µM*	?	10µM*!
O=C(Nc1cccc(Cl)c1)c1cc(S(=O)(=O)NCCc2ccc(Cl)cc2)ccc1F	11µM*	i	-5%	-35%	-19%	-126%
Cc1cc2oc(=O)cc(Cn3ncc(Cl)c(Cl)c3=O)c2cc1Cl	?	.	?	25µM*	?	-30%
COc1ccccc1OCC(=O)NNC(=O)C1CCN(c2ncnc3sc(C)c(C)c23)CC1	?	?	0%	.	23µM*	-13%
CCOC(=O)N1CCN(c2ncnc3c2[nH]c2ccc(F)cc23)CC1	-6%	?	-14%	?	15µM*	-28%
CC(C)[C@H](NC(=O)c1ccccc1Cl)C(=O)Nc1nc(-c2ccccn2)cs1	1%	?	-27%	?	15µM*	-27%
COc1ccc(OC)c(N(CC(=O)NCC2CCCO2)S(=O)(=O)c2ccccc2)c1 (stereo not drawn)	2%	i	1%	3%	5%	-3%
Cc1ccc(NC(=O)CSCC(=O)Nc2cccc(S(=O)(=O)N3CCCCCC3)c2)cc1	?	?	-27%	.	13µM*	-15%
CNC(=O)CN1C(=O)CSc2ncccc21	5%	i	-2%	0%	8%	2%
COc1ccc(C(C(=O)NC2CCCCC2)N(Cc2cccs2)C(=O)Cc2c[nH]c3ccccc23)cc1OC (stereo not drawn)	-1%	i	?	-14%	23µM*	-1%
CC(C)CCNC(=O)C(c1ccco1)N(Cc1ccccc1)C(=O)c1snc(C(N)=O)c1N (stereo not drawn)	?	i	3%	6%	-3%	6%
Cc1ccc(Nc2nc3nonc3nc2Nc2cccc(C(F)(F)F)c2)cc1Cl	?	.	7.3µM*	.	3.3µM*	-51%
Cc1ccc(-c2nn(-c3ccc(F)cc3F)c3c2cnc2ccc(F)cc23)cc1	16%	i	2%	9%	.	-1%
Brc1ccc2c(c1)CN1CCCC1=N2	4%	i	-13%	.	-20%	0%
COc1ccccc1Nc1c2c(nc3ccc(NC(=O)c4cccc(F)c4)cc13)CCCC2	?	.	?	.	?	-107%
COc1ccc(NCc2nc3ccccc3n2CCOc2ccccc2)cc1	-18%	i	10%	71%	19%	-6%
CC1C(=O)C(C)C(c2cc(Br)ccc2O)NC1c1cc(Br)ccc1O (stereo not drawn)	16µM*	?	-3%	?	?	-97%
CCOc1ccccc1NC(=O)c1ccc(NC(=O)c2ccco2)cc1	?	i	-2%	-8%	23µM*	-7%
CCN(C(=O)C1CCCN(c2ncnc3c2nc2n3CCCCC2)C1)c1cccc(C)c1 (stereo not drawn)	?	?	-3%	?	-33%	-24%
Cc1ccc(-n2nnc(-c3nsc(NC(=O)c4ccccc4)n3)c2C)cc1	-22%	i	6%	-31%	.	-23%
Cc1ccc(C)c(N2CCN(C(=S)Nc3ccc4nc(N5CCOCC5)cc(C)c4c3)CC2)c1	-18%	i	3%	-22%[11.3 µM]	?	3%
Cc1ccc(S(=O)(=O)N2CCN(c3nc(-c4cccs4)nc4ncccc34)CC2)cc1	0%	.	-15%	.	12µM*	-11%
SMILES	TGFb SMAD3 inh	ATXN viability	A549 viability	ATXN2 expr inh	Nrf2 inh	HepG2 viability
COc1ccc2[nH]cc(C(=O)CCl)c2c1	?	16µM*	-7%	?	?	-107%
Cc1ccc2nc(C)cc(Nc3ccc4c(c3)OCCO4)c2c1	?	?	-23%	-19%	3%	-22%
COc1ccc(-c2cc(-c3nc4ccccn4c3NCc3ccccc3)ccc2OC)cc1	?	7.9µM*	?	4µM*	15µM*	-15%
COC(=O)[C@@H](NC(=O)C1CCCN(c2nc(C)c3ccc(C)cc3n2)C1)C(C)C (stereo partly drawn)	.	i	.	.	.	.
CCN1/C(=C/c2ccc3cc(C)ccc3[n+]2CC)Sc2cc(C)c(C)cc21	85%	?	?	?	1.3µM*	-13%
CCc1nnc(SCC(=O)Nc2ccc(OC)c(OC)c2)c2cc3occc3n12	7%	.	0%	.	10%	-20%
CNC(C)C(=O)NC(C(=O)NC(C)C(=O)Nc1cccc2ccccc12)C(C)C (stereo not drawn)	?	i	.	4%	.	-26%
CC1OC(CCc2cccc(Cl)c2)Cc2[nH]c(=S)[nH]c(=O)c21 (stereo not drawn)	.	i	.	-1%	.	.
COc1ccc(OCC(=O)Nc2cc(-c3nn(C)c(=O)c4ccccc34)ccc2OC)cc1	-11%	?	-14%	?	23µM*	-21%
CCCCn1c(N)c(N(CCOC)C(=O)COC(=O)COc2ccccc2C#N)c(=O)[nH]c1=O	-19%	i	1%	-5%	-2%	-9%
O=C(NC1CCCCC1)C(CCc1ccccc1)N1CCOCC1 (stereo not drawn)	-18%	i	.	-15%	.	-19%
COc1ccc(-n2nnnc2C2CCN(S(=O)(=O)c3ccc(NC(C)=O)cc3)CC2)cc1	-9%	.	-20%	.	9.2µM*	-29%
NS(=O)(=O)c1ccc(N2N=C(c3ccccc3)CC2c2ccccc2Cl)cc1 (stereo not drawn)	?	i	?	?	21µM*	-84%
O=C(c1ccc([N+](=O)[O-])cc1)N1c2ncnn2C2(CCCCC2)[C@@H]2CCCC[C@@H]21	-15%	i	2%	-7%	14%	-16%
